An excerpt weighted towards active compounds, which were near 3.6% of everything screened.
TWEAK Fn14 block = blocks TWEAK-Fn14 interaction in a reporter cell assay | TWEAK-stimulated Fn14 reporter cells, luciferase luminescence, 8 h | inhibition, % at 10 µM | 360,000 tested, 2% active | AID 1159606; in the data active = inhibition above about 50%
LMP1 NFkB inh = Epstein-Barr LMP1 NF-kappaB reporter inhibition; 350,000 tested, 0.69% active; LMP1-induced NF-kappaB luciferase reporter cells, luminescence; inhibition, % at 12.5 µM; AID 504558; in the data active = inhibition above about 41%; inconclusive = no clear call, values can overlap the other calls;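 note: 0% = neutral control wells and 100% = reference inhibitor control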
HSF1 activator = increases HSF-1 driven luciferase reporter signal; AID 504408; activation, % at 9 µM; NIH3T3-HGL HSF-1 luciferase reporter, MG132, 8 h; 100% = twice DMSO control signal; 300,000 tested, 1.7% active;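 active = mean replicate activation of at least 50% with a set share of replicates each reaching 50%; inconclusive = only one of those two conditions met; inactive = mean below 50% and too few replicates reaching it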;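 note: 0% = median of the neutral control wells and 100% = twice that signal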
HSF1 inh = HSF1 inhibition | NIH3T3-HGL HSE-luciferase, MG132-induced, luminescence 8 h; active compounds read low | activity change, negative = inhibition, % at 7.5 µM (by protocol) | 300,000 tested, 0.77% active;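 active = more than half of replicate wells show activity change below -50%, luminescence cut by over half; inconclusive = some wells, but at most half, below -50%; inactive = no replicate well below -50%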;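 note: luciferase reports HSF-1 transcriptional activity via heat shock element; 0% = median of DMSO wells and -100% = zero luminescence signal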
TROY signal inh = inhibitors of TROY-dependent NF-kB signaling; Q293 LMP1-TROYcd NF-kB luciferase reporter, 4 h; inhibition, % at 10 µM; AID 1347056; 360,000 tested, 0.98% active;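 active = compounds whose plate-normalised and pattern-corrected inhibition of the luciferase reporter signal at the single screening dose is 50% or more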
LGR2 antag = blocks bursicon-induced cAMP signaling via Drosophila LGR2 | HEK293 LGR2, CRE-luciferase, bursicon-stimulated, 4 h | inhibition, % at 9.99 µM | 380,000 tested, 0.35% active | AID 720647;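 active = drop in luminescence signal, shown as inhibition above about 50% in the replicate tests, limit read from the data, passing the limit was not always enough; inconclusive = probably only some replicates passing the limit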;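 note: agonist challenge used bursicon conditioned medium at about half maximal strength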
* = called active by the depositor; ? = inconclusive; / = not tested or not shown.

SMILES | TWEAK Fn14 block | LMP1 NFkB inh | HSF1 activator | HSF1 inh | TROY signal inh | LGR2 antag
CCOc1cc([N+](=O)[O-])cc(/C=C2/NC(=O)N(Cc3ccccc3F)C2=O)c1O | 9 | 1 | 135* | 99 | -3 | 11
CN(C)c1nc(NCc2ccccc2)nc(SCC(=O)Nc2ccccc2)n1 | 27 | 1 | 13 | 2 | 33 | -12
COc1ccc(C(=O)O/N=C2\C(=O)N(C)c3ccccc32)cc1 | -38 | 7 | 18 | 6 | 11 | 8
Cc1ccc(-c2nc3ccccc3[nH]2)s1 | 26 | -30 | 51* | 31 | -83 | -56
COc1ccc(-c2nc3ccccc3c(=O)o2)cc1OC | 2 | 3 | 6 | -5 | -5 | /
COc1ccc(C(=O)Nc2nc3ccccc3s2)c(OC)c1 | 105* | 85* | -93 | -93* | 85* | 103*
O=C(c1cccnc1)N1CC(=O)N2[C@@H](CO)[C@@H](c3ccc(C#CCC4CCCC4)cc3)[C@@H]2C1 | / | / | / | / | / | -9
O=C([C@H]1[C@H](CO)[C@H]2Cn3c(ccc(-c4ccncc4)c3=O)[C@@H]1N2Cc1cccnc1)N1CCOCC1 | / | / | / | / | / | 8
COc1cccc(/C=N/NC(=O)CN2CC(c3ccccc3)CC2=O)c1OC (configuration not stated) | 3 | 75* | 4 | -6 | -10 | /
Cc1cc(C(=O)N/N=C2\CC(=O)CC(C)(C)C2)c(C)n1-c1ccccc1 | 22 | 0 | -7 | 0 | 53* | -2
COc1ccc2nc(NC3=NC(C(=O)Nc4ccc(C)cc4)CC(=O)N3)nc(C)c2c1 (configuration not stated) | / | / | 25 | -1 | / | /
COc1ccc2c3c(n(C)c2c1)[C@H](CO)N(C(=O)C1CCCC1)CC31CN(Cc2cccc(F)c2)C1 | / | / | / | / | / | -7
Cc1ccc(-c2nnn(CC(=O)N(Cc3cccs3)C(C(=O)NC3CCCC3)c3ccncc3)n2)cc1 (configuration not stated) | -4 | -4 | -55 | -55* | -10 | 26
O=S(=O)(Nc1cccc2cccnc12)c1ccc(S(=O)(=O)N2CCCC2)cc1 | 16 | -6 | 189* | 157 | 28 | 14
O=C(CN(Cc1ccc(Br)cc1)S(=O)(=O)c1ccccc1)NCc1cccnc1 | 13 | 6 | -11 | -4 | 0 | 11
CCOc1ccc(NCc2nnc(SCC(=O)Nc3cc(C)on3)n2-c2ccc(OC)cc2)cc1 | -14 | -2 | -83 | -80* | 5 | /
O=C(N[C@H]1CC[C@@H](CC(=O)N2CCc3ccccc3C2)O[C@H]1CO)C1CCC1 | / | / | / | / | / | 24
Cc1cccc(Nc2nc3c(S(=O)(=O)c4ccccc4)nnn3c3ccccc23)c1 | -44 | -17 | 10 | -2 | 53* | 0
Cc1cc(N(C)C)c(C#N)c(NCc2ccccc2)n1 | -3 | -8 | 93* | 50 | 21 | -6
Cc1cccc(C)c1Nc1nnc(SCc2cc([N+](=O)[O-])cc3c2OCOC3)s1 | 6 | -13 | 99* | 58 | 9 | 10
C/C(=N\Nc1ccc(C(=O)O)cc1)c1ccc(Br)cc1 | 66* | 4 | -34 | -19 | 14 | -24
CN(C)S(=O)(=O)Oc1ccc(C(=O)Nc2cccc(Cl)c2)cc1 | -51 | -13 | 23 | 29 | -38 | -96
O=C(NC12CCC(O)C(SC1)/C2=N/O)c1ccccc1 (configuration not stated) | 83* | -3 | 11 | -1 | -8 | /
O=C(C[C@@H]1CC[C@H](NC(=O)c2ccncc2)[C@@H](CO)O1)NCCc1ccncc1 | / | / | / | / | / | 1
CCCCN1C(=O)/C(=C2\SC(N3CCCCC3)=NC2=O)c2ccccc21 | -7 | -15 | 51* | 36 | 12 | /
SMILES | TWEAK Fn14 block | LMP1 NFkB inh | HSF1 activator | HSF1 inh | TROY signal inh | LGR2 antag
CCC(=O)N(C)C[C@@H]1Oc2cc(-c3cccc(OC)c3)ccc2S(=O)(=O)N([C@@H](C)CO)C[C@H]1C | / | / | / | / | / | -37
Cc1ccc(S(=O)(=O)N[C@H]2CC[C@@H](CC(=O)NCc3ccccc3F)O[C@@H]2CO)cc1 | / | / | / | / | / | 5
COc1ccc(OCC(=O)NC(=S)NNC(=O)COc2ccc(Br)cc2Cl)cc1 | -1 | -1 | -2 | -5 | 2 | -9
C[C@H](CO)N1C[C@H](C)[C@@H](CN(C)S(=O)(=O)c2ccc(F)cc2)Oc2c(NC(=O)CCCCCC(=O)Nc3ccccc3N)cccc2C1=O | / | / | / | / | / | 9
CC(NCC(O)COc1ccc2ccccc2c1)c1ccccc1 (configuration not stated) | -21 | 5 | 32 | 1 | -71 | -2
CCn1c(-c2ccccc2)c(C(=O)CCl)c2ccccc21 | 39 | 9 | 98* | 60 | 34 | 34
CO[C@@H]1CN(C)C(=O)c2ccc(NS(=O)(=O)c3ccc(C)cc3)cc2OC[C@H](C)N(Cc2nccs2)C[C@@H]1C | / | / | / | / | / | -23
N/C(=N\OC(=O)c1ccc(Cl)cc1Cl)c1ccc(Cl)cc1 | 71* | -19 | -73 | -72* | 67* | /
c1ccc(Cc2nc3ccccc3o2)cc1 | -17 | -3 | -84 | -81* | -8 | -24
C[C@@H]1CCCCO[C@@H](CN(C)C(=O)NC2CCCCC2)[C@H](C)CN([C@@H](C)CO)C(=O)c2cc(NS(=O)(=O)c3cn(C)cn3)ccc2O1 | / | / | / | / | / | -4
COc1ccc(C[C@@H]2CCc3cnnn3COC[C@@H](c3ccccc3)NC2=O)cc1 | / | / | / | / | / | -14
C[C@H]1CN([C@@H](C)CO)C(=O)c2cc(-c3ccncc3)cnc2O[C@@H]1CN(C)C(=O)Cc1cccnc1 | / | / | / | / | / | 7
O=C1CCCC2=C1C1(CCCC1)N=C(Nc1nc3cc(-c4ccccc4)ccc3o1)N2 | 64* | / | / | / | -12 | -20
CCCC(=O)NC(NC(=S)Nc1c(C)n(C)n(-c2ccccc2)c1=O)C(Cl)(Cl)Cl (configuration not stated) | 82* | 0 | 1 | -5 | / | /
COCC(=O)N1[C@H](CO)[C@@H]2c3ccccc3N(C(=O)c3ccccc3)C[C@@H]21 | / | / | / | / | / | -15
O=C(NCc1ccccc1)c1cccc2c(-c3ccc(F)c(F)c3)coc12 | -5 | / | / | / | -20 | /
CC1(C)CC[C@]2(C(=O)O)CC[C@]3(C)C(=CC[C@@H]4[C@@]5(C)CC[C@H](O[C@@H]6O[C@H](C(=O)O)[C@@H](O)[C@H](O[C@@H]7OC[C@H](O)[C@H](O)[C@H]7O)[C@H]6O)C(C)(C)[C@@H]5CC[C@]43C)[C@@H]2C1 | -77 | -8 | / | / | 87* | ?
C[C@H]1CN([C@@H](C)CO)C(=O)Cc2cc(NC(=O)CCN3CCOCC3)ccc2O[C@@H]1CN(C)Cc1ccc(-c2ccccc2)cc1 | / | / | / | / | / | 9
Cc1ccccc1-c1cnc2c(c1)C(=O)N([C@@H](C)CO)C[C@H](C)[C@H](CN(C)C(=O)c1ccncc1)O2 | / | / | / | / | / | 3
Cc1noc(C)c1NC(=O)Nc1ccc2c(c1)C(=O)N(C)[C@@H]1CC[C@H](CC(=O)NCc3ccc(Cl)cc3)O[C@@H]1CO2 | / | / | / | / | / | 8
Cc1noc(C)c1S(=O)(=O)Nc1ccc2c(c1)C(=O)N([C@@H](C)CO)C[C@H](C)[C@@H](CN(C)S(=O)(=O)c1cccs1)OCCCC[C@@H](C)O2 | / | / | / | / | / | 16
Cc1nnc(NC(=O)c2c(F)cccc2F)s1 | 19 | 53* | -13 | 4 | 1 | 0
CCOC(=O)CN(C(=O)CSc1nnc2c(n1)[nH]c1ccc(OC)cc12)c1ccc(F)cc1 | 66* | 4 | 0 | 1 | 74* | /
